# Results: PubChem BioAssay (NCATS)
# Inconclusive results are not listed. Values without a mark were called inactive. Calls come from the whole dose curve; as a rule, active = well fitted cell-killing curve with a large enough effect; inconclusive = small, poorly fitted or top-dose-only effect; inactive = flat fitted curve, though single readings scatter.
# Test: Cell Viability - LYMP2-026 (AID 989);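 note: cells exposed to compound for 24 h at 37 °C; nearly all actives have a fitted effect of over 50% in size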
# Conditions: LYMP2-026 lymphoblastoid cell viability, qHTS; series mostly up to 92.2 µM; activity change, negative = cytotoxic: at the top concentration
# Text: NIH Chemical Genomics Center [NCGC]
# NIH Molecular Libraries Screening Centers Network [MLSCN]
# National Institutes of Environmental Health Sciences [NIEHS]
# National Toxicology Program [NTP]
# We have developed a 1536-well cell-based assay for quantitative high throughput screening (qHTS) against a number of cell lines to determine in vitro cytotoxicity of small molecules. This particular assay uses a human lymphoblastoid cell line (LYMP2-026) purchased from Coriell Institute for Medical Research.
# NCGC Assay Protocol Summary:
# The CellTiter-Glo luminescent cell viability assay (Promega) is a homogeneous method to measure the number of viable cells in culture. The end point readout of this assay is based on quantitation of intracellular ATP, an indicator of metabolic activity, using the luciferase reaction. Luciferase catalyzes the oxidation of beetle Luciferin to oxyluciferin and light in the presence of ATP. The luminescent signal is proportional to amount of ATP present.
# Using the CellTiter-Glo luminescent cell viability assay, the amount of cellular ATP was measured in the lymphoblastoid cell line with complete culture medium following compound treatment for 24 hours. The assay was performed in opaque white Kalypsys 1536-well plates. In the screen, tetraoctylammonium bromide was used as positive control. Library compounds were measured for their ability to cause acute toxicity in the cell line, as reflected by a decrease in intracellular ATP levels, in a concentration-dependent manner. […] AC50 values were determined from concentration-response data modeled with the standard Hill equation.
# qHTS protocol for CellTiter Glo lymphoblastoid cellular assay
# [Step] [Parameter] [Value] [Description]
# 1. Reagent; 5 uL; 2500 lymphoblastoid cells/well
# 2. Time; 5 hr; 37 C incubation
# 4. Controls; 23 nL; Tetraoctylammonium bromide 6.4pM to 92 uM
# 5. Time; 24 hr; 37 C incubation
# 6. Reagent; 5 uL; CellTiter Glo reagent
# 7. Time; 30 min; Room Temperature
# 8. Detection; Luminescence; Viewlux plate reader
# Keywords: cell viability, cytotoxicity, lymphoblastoid cell line, luminescence, NTPHTS, NTPHTS_NCGC, NIEHS, DSSTox, MLSMR, MLSCN, NIH Roadmap, qHTS, NCGC
# % is set by controls: 0 for no effect and ±100 for the full control effect.
row,SMILES,"activity change, negative = cytotoxic"
1,O=C(O)c1cccc(Cl)c1Cl,-1.23%
2,C=CCCCCCCC=C,-7.25%
3,CNc1ccc([N+](=O)[O-])cc1,1.57%
4,CC(C)(O)CCC(C)(C)O,4.11%
5,Fc1ccccc1,4.96%
6,CCCCC(CC)CO (stereo not given),5.59%
7,OC/C(Br)=C(\Br)CO,-14.7%
8,c1ccc2c(c1)ccc1ncccc12,7.45%
9,Cc1ccc(S(=O)(=O)NC2CCCCC2)cc1,-1.71%
10,NC(=S)NNC(N)=S,-13.7%
11,Nc1ccc([N+](=O)[O-])c(N)c1,-20.7%
12,Cc1ccccc1C(=O)O,-0.247%
13,O=C(O)c1c(Cl)cccc1Cl,2.9%
14,CCC(C)O (stereo not given),2.25%
15,ICCc1ccccc1,-14.9%
16,O=C(O)c1ccc(C(=O)O)cc1,-6.36%
17,Cc1ccc([N+](=O)[O-])c(N)c1,-0.777%
18,CCCCC(=O)N(C)C,-0.578%
19,NS(=O)(=O)O,0.545%
20,CCCCCCCN,-3.1%

row,SMILES,"activity change, negative = cytotoxic"
1,OCCO,-0.0885%
2,O=C(O)/C=C/C(=O)O,-3.3%
3,CCCCOCCOCCOCCCC,-0.71%
4,Nc1c(Cl)cc(Cl)cc1Cl,3.31%
5,CC(=O)C1(C)CC2=C(CCCC2(C)C)CC1C (stereo not given),1.1%
6,C/C(C=O)=C/c1ccccc1,0.928%
7,Nc1ccc(F)cc1F,0.533%
8,Cc1cccc2cccnc12,-1.63%
9,NCCCCCCN,2.9%
10,Cc1cscn1,-0.702%
11,COc1cccc(N)c1,-3.25%
12,CCOc1ccccc1N,-4.33%
13,Cc1cc([N+](=O)[O-])ccc1N,3.44%
14,CC(C)(c1cc(Br)c(OCC(Br)CBr)c(Br)c1)c1cc(Br)c(OCC(Br)CBr)c(Br)c1 (stereo not given),-2.22%
15,Cc1cccc(Br)c1,-13.9%
16,Cc1ccc(N(C)C)cc1,3%
17,Cc1ccc2c(c1[N+](=O)[O-])C(=O)c1ccccc1C2=O,-7.62%
18,Clc1ccccn1,2.31%
19,CCCCCCCCC,2.07%
20,O=Cc1ccc(CO)o1,0.495%
